Source: the supplement of paper PMC8728848
The sample as a whole holds a higher share of the strongest signals than the screen did.

Legend:
Assay in all cases: glycan array binding signal (z-score within array); higher = stronger binding
Details in all cases: glycan notation: IUPAC condensed, linker removed
Fuc(a1-2)Gal = target: Fuc(a1-2)Gal
Method in brief: (§1)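 The binding signal is a Z-score computed within each array and averaged over linkers. Arrays of the same protein sequence at different concentrations or buffers were also averaged together. Data originate from 3228 arrays in the Consortium for Functional Glycomics database, kept only where the protein sequence was available.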

[1] = target: Fuc(a1-2)Gal(b1-3)GlcNAc(b1-2)Man(a1-3)[Fuc(a1-2)Gal(b1-3)GlcNAc(b1-2)Man(a1-6)]Man(b1-4)GlcNAc(b1-4)[Fuc(a1-6)]GlcNAc
Method in brief: as §1

[2] = target: Fuc(a1-2)Gal(b1-3)GlcNAc(b1-3)[Neu5Ac(a2-6)Gal(b1-4)GlcNAc(b1-6)]Gal(b1-4)Glc
Method in brief: as §1

[3] = target: Fuc(a1-2)Gal(b1-3)GlcNAc6S
Method in brief: as §1

[4] = target: Fuc(a1-2)Gal(b1-3)[Fuc(a1-4)]GlcNAc
Method in brief: as §1

[5] = target: Fuc(a1-2)Gal(b1-4)GlcNAc(b1-2)Man
Method in brief: as §1

[6] = target: Fuc(a1-2)Gal(b1-4)GlcNAc(b1-3)Gal(b1-4)GlcNAc(b1-3)Gal(b1-4)GlcNAc
Method in brief: as §1

[7] = target: Fuc(a1-2)Gal(b1-4)[Fuc(a1-3)]GlcNAc(b1-2)[Fuc(a1-2)Gal(b1-4)[Fuc(a1-3)]GlcNAc(b1-4)]Man(a1-3)[Fuc(a1-2)Gal(b1-4)[Fuc(a1-3)]GlcNAc(b1-2)Man(a1-6)]Man(b1-4)GlcNAc(b1-4)GlcNAc
Method in brief: as §1

[8] = target: Fuc(a1-2)[Gal(a1-3)]Gal(b1-3)GalNAc
Method in brief: as §1

[9] = target: Fuc(a1-2)[Gal(a1-3)]Gal(b1-3)GlcNAc
Method in brief: as §1

[10] = target: Fuc(a1-2)[Gal(a1-3)]Gal(b1-4)Glc
Method in brief: as §1

[11] = target: Fuc(a1-2)[GalNAc(a1-3)]Gal(b1-4)GlcNAc(b1-6)GalNAc
Method in brief: as §1

[12] = target: Fuc(a1-2)[GalNAc(a1-3)]Gal(b1-4)[Fuc(a1-3)]GlcNAc(b1-3)GalNAc
Method in brief: as §1

[13] = target: Fuc(a1-3)[Gal3S(b1-4)]Glc
Method in brief: as §1

Gal(a1-3)Gal(b1-4)GlcNAc = target: Gal(a1-3)Gal(b1-4)GlcNAc
Method in brief: as §1

[14] = target: Gal(a1-3)[Gal(a1-4)]Gal(b1-4)GlcNAc
Method in brief: as §1

[15] = target: Gal(b1-3)GalNAc(a1-3)[Fuc(a1-2)]Gal(b1-4)GlcNAc
Method in brief: as §1

[16] = target: Gal(b1-3)GlcNAc(a1-6)Gal(b1-4)GlcNAc
Method in brief: as §1

[17] = target: Gal(b1-3)GlcNAc(b1-3)Gal(b1-4)GlcNAc(b1-6)[Gal(b1-3)GlcNAc(b1-3)]Gal(b1-4)Glc
Method in brief: as §1

[18] = target: Gal(b1-3)GlcNAc(b1-3)GalNAc
Method in brief: as §1

[19] = target: Gal(b1-3)GlcNAc(b1-6)[Gal(b1-3)]GalNAc
Method in brief: as §1

[20] = target: Gal(b1-3)[Fuc(a1-4)]GlcNAc(b1-2)Man
Method in brief: as §1

[21] = target: Gal(b1-4)GlcNAc(b1-3)Gal(b1-4)Glc
Method in brief: as §1

[22] = target: Gal(b1-4)GlcNAc(b1-3)Gal(b1-4)GlcNAc(b1-3)Gal(b1-4)GlcNAc(b1-3)Gal(b1-4)GlcNAc(b1-2)Man(a1-3)[Gal(b1-4)GlcNAc(b1-3)Gal(b1-4)GlcNAc(b1-3)Gal(b1-4)GlcNAc(b1-3)Gal(b1-4)GlcNAc(b1-2)Man(a1-6)]Man(b1-4)GlcNAc(b1-4)GlcNAc
Method in brief: as §1

[23] = target: Gal(b1-4)GlcNAc(b1-3)Gal(b1-4)GlcNAc(b1-3)Gal(b1-4)GlcNAc(b1-3)Gal(b1-4)GlcNAc(b1-3)Gal(b1-4)GlcNAc(b1-2)Man(a1-3)[Gal(b1-4)GlcNAc(b1-3)Gal(b1-4)GlcNAc(b1-3)Gal(b1-4)GlcNAc(b1-3)Gal(b1-4)GlcNAc(b1-3)Gal(b1-4)GlcNAc(b1-2)Man(a1-6)]Man(b1-4)GlcNAc(b1-4)GlcNAc
Method in brief: as §1

[24] = target: Gal(b1-4)GlcNAc(b1-3)Gal(b1-4)GlcNAc(b1-3)[Gal(b1-4)GlcNAc(b1-3)Gal(b1-4)GlcNAc(b1-6)]GalNAc
Method in brief: as §1

GalNAc(b1-3)GlcNAc = target: GalNAc(b1-3)GlcNAc
Method in brief: as §1

GalNAc(b1-4)GlcNAc = target: GalNAc(b1-4)GlcNAc
Method in brief: as §1

[25] = target: GalNAc(b1-4)GlcNAc(b1-2)Man
Method in brief: as §1

[26] = target: GlcNAc(a1-4)Gal(b1-4)GlcNAc(b1-3)Gal(b1-4)GlcNAc(b1-3)Gal(b1-4)GlcNAc
Method in brief: as §1

[27] = target: GlcNAc(a1-6)Gal(b1-4)GlcNAc
Method in brief: as §1

[28] = target: GlcNAc(b1-3)Gal(b1-4)GlcNAc(b1-2)[GlcNAc(b1-3)Gal(b1-4)GlcNAc(b1-6)]Man(a1-6)[GlcNAc(b1-3)Gal(b1-4)GlcNAc(b1-2)Man(a1-3)]Man(b1-4)GlcNAc(b1-4)GlcNAc
Method in brief: as §1

[29] = target: GlcNAc(b1-3)Gal(b1-4)GlcNAc(b1-3)Gal(b1-4)GlcNAc(b1-2)Man(a1-3)[GlcNAc(b1-3)Gal(b1-4)GlcNAc(b1-3)Gal(b1-4)GlcNAc(b1-2)Man(a1-6)]Man(b1-4)GlcNAc(b1-4)[Fuc(a1-6)]GlcNAc
Method in brief: as §1

[30] = target: GlcNAc(b1-4)Gal(b1-4)GlcNAc
Method in brief: as §1

GlcNAc(b1-4)GlcNAc = target: GlcNAc(b1-4)GlcNAc
Method in brief: as §1

[31] = target: GlcNAc(b1-4)GlcNAc(b1-4)GlcNAc(b1-4)GlcNAc(b1-4)GlcNAc
Method in brief: as §1

[32] = target: Neu5Ac(a2-3)Gal(b1-3)GalNAc(b1-4)[Neu5Ac(a2-3)]Gal(b1-4)Glc
Method in brief: as §1

[33] = target: Neu5Ac(a2-3)Gal(b1-3)[Fuc(a1-4)]GlcNAc(b1-3)Gal(b1-3)[Fuc(a1-4)]GlcNAc
Method in brief: as §1

[34] = target: Neu5Ac(a2-3)Gal(b1-4)GlcNAc(b1-2)Man(a1-3)[Neu5Ac(a2-3)Gal(b1-4)GlcNAc(b1-2)Man(a1-6)]Man(b1-4)GlcNAc(b1-4)[Fuc(a1-6)]GlcNAc
Method in brief: as §1

[35] = target: Neu5Ac(a2-3)Gal(b1-4)GlcNAc6S
Method in brief: as §1

[36] = target: Neu5Ac(a2-3)[GalNAc(b1-4)]Gal(b1-4)GlcNAc
Method in brief: as §1

Neu5Ac(a2-6)Gal(b1-4)Glc = target: Neu5Ac(a2-6)Gal(b1-4)Glc
Method in brief: as §1

[37] = target: Neu5Ac(a2-6)Gal(b1-4)GlcNAc
Method in brief: as §1

[38] = target: Neu5Ac(a2-6)Gal(b1-4)GlcNAc(b1-2)Man(a1-3)[GlcNAc(b1-2)Man(a1-6)]Man(b1-4)GlcNAc(b1-4)GlcNAc
Method in brief: as §1

[39] = target: Neu5Ac(a2-6)Gal(b1-4)GlcNAc(b1-2)Man(a1-3)[Neu5Ac(a2-6)Gal(b1-4)GlcNAc(b1-2)Man(a1-6)]Man(b1-4)GlcNAc(b1-4)[Fuc(a1-6)]GlcNAc
Method in brief: as §1

[40] = target: Neu5Ac(a2-6)Gal(b1-4)GlcNAc(b1-2)[Neu5Ac(a2-6)Gal(b1-4)GlcNAc(b1-4)]Man(a1-3)[GlcNAc(b1-4)][Neu5Ac(a2-6)Gal(b1-4)GlcNAc(b1-2)[Neu5Ac(a2-6)Gal(b1-4)GlcNAc(b1-6)]Man(a1-6)]Man(b1-4)GlcNAc(b1-4)GlcNAc
Method in brief: as §1

[41] = target: Neu5Ac(a2-6)Gal(b1-4)GlcNAc(b1-3)[Neu5Ac(a2-6)Gal(b1-4)GlcNAc(b1-6)]GalNAc
Method in brief: as §1

[42] = target: Neu5Ac(a2-6)Gal(b1-4)GlcNAc6S
Method in brief: as §1

[43] = target: Neu5Ac(a2-6)GlcNAc(b1-4)GlcNAc(b1-4)GlcNAc
Method in brief: as §1

[44] = target: Neu5Ac(a2-8)Neu5Ac(a2-3)Gal(b1-3)GalNAc(b1-4)[Neu5Ac(a2-8)Neu5Ac(a2-3)]Gal(b1-4)Glc
Method in brief: as §1

Neu5Gc(a2-6)GalNAc = target: Neu5Gc(a2-6)GalNAc
Method in brief: as §1

B1: AT1G15820(NC) (Arabidopsis thaliana) (protein)
chain: MAMAVSGAVLSGLGSSFLTGGKRGATALASGVGDAIAPFSFGSLLGTQLLLMGWVESKRWVDFFNPDSQSVEWATPWSKTAENFANYTGDQGYPGGRFFDPLGLAGKNRDGVYEPDFEKLERLKLAEIKHSRLAMVAMLIFYFEAGQGKTPLGALGL
Fuc(a1-2)Gal
  glycan array binding signal (z-score): 4.29
[1]
  glycan array binding signal (z-score): 3.01
[2]
  glycan array binding signal (z-score): -0.346
[3]
  glycan array binding signal (z-score): -0.5
[4]
  glycan array binding signal (z-score): -0.307
[5]
  glycan array binding signal (z-score): 0.457
[6]
  glycan array binding signal (z-score): -0.439
[7]
  glycan array binding signal (z-score): -0.506
[8]
  glycan array binding signal (z-score): 0.211
[9]
  glycan array binding signal (z-score): -0.395
[10]
  glycan array binding signal (z-score): -0.243
[11]
  glycan array binding signal (z-score): -0.49
[12]
  glycan array binding signal (z-score): 4.75
[13]
  glycan array binding signal (z-score): -0.315
Gal(a1-3)Gal(b1-4)GlcNAc
  glycan array binding signal (z-score): -0.211
[14]
  glycan array binding signal (z-score): 4.55
[15]
  glycan array binding signal (z-score): -0.432
[16]
  glycan array binding signal (z-score): -0.36
[17]
  glycan array binding signal (z-score): 5.77
[18]
  glycan array binding signal (z-score): -0.541
[19]
  glycan array binding signal (z-score): -0.208
[20]
  glycan array binding signal (z-score): -0.282
[21]
  glycan array binding signal (z-score): 3.65
[22]
  glycan array binding signal (z-score): 0.202
[23]
  glycan array binding signal (z-score): 0.01
[24]
  glycan array binding signal (z-score): 4.39
GalNAc(b1-3)GlcNAc
  glycan array binding signal (z-score): -0.221
GalNAc(b1-4)GlcNAc
  glycan array binding signal (z-score): 7.2
[25]
  glycan array binding signal (z-score): -0.306
[26]
  glycan array binding signal (z-score): -0.156
[27]
  glycan array binding signal (z-score): -0.626
[28]
  glycan array binding signal (z-score): 0.582
[29]
  glycan array binding signal (z-score): 2.99
[30]
  glycan array binding signal (z-score): 0.405
GlcNAc(b1-4)GlcNAc
  glycan array binding signal (z-score): -0.216
[31]
  glycan array binding signal (z-score): 4.7
[32]
  glycan array binding signal (z-score): -0.581
[33]
  glycan array binding signal (z-score): -0.555
[34]
  glycan array binding signal (z-score): -0.329
[35]
  glycan array binding signal (z-score): -0.18
[36]
  glycan array binding signal (z-score): -0.475
Neu5Ac(a2-6)Gal(b1-4)Glc
  glycan array binding signal (z-score): -0.637
[37]
  glycan array binding signal (z-score): -0.363
[38]
  glycan array binding signal (z-score): -0.052
[39]
  glycan array binding signal (z-score): 0.316
[40]
  glycan array binding signal (z-score): -0.4
[41]
  glycan array binding signal (z-score): -0.424
[42]
  glycan array binding signal (z-score): -0.322
[43]
  glycan array binding signal (z-score): -0.481
[44]
  glycan array binding signal (z-score): 5.08
Neu5Gc(a2-6)GalNAc
  glycan array binding signal (z-score): -0.493
